From PubChem BioAssay AID1053125 (Broad Institute, 2014)
Entries with a potency or affinity are not part of this list. Calls of active or inactive are those of the source.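 Rule for the calls: active = viability loss whose fitted half-maximal concentration is at most twice the top valid tested dose; inconclusive = flat curve with 30 to 70% loss, or poor fit; inactive = the rest.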

experiment: HepG2 cell cytotoxicity, dose response, cytotoxicity control, ATP luminescence, cherry-pick, set 6 (AID 1053125); settings: HepG2 viability, ATP luminescence (CellTiter-Glo), 72 h; series mostly up to 26 µM;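 note: negative values mean loss of viability signal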

SMILES | outcome
CCC(C)n1c(=N)c(C#N)cc2c(=O)n3cccc(C)c3nc21 (stereo not given) | inactive
Cn1cc(C(c2ccccc2OCC(=O)O)c2cn(C)c3ccccc23)c2ccccc21 | inactive
COc1ccc(CCN=C(N)NS(=O)(=O)c2ccc(F)cc2)cc1 | inactive
Cc1cc2cc(CNC(=O)c3ccco3)ccc2n1C | inactive
O=c1[nH]c(Nc2ccccc2Cl)cc2ccccc12 | inactive
Cc1c(Nc2c3ccccc3nc3ccccc23)c(=O)n(-c2ccccc2)n1C | inactive
Cc1cc(-n2c(=O)c(C#N)cc3c(=O)n4ccccc4nc32)no1 | inactive
CCc1cccc(OC2OC(CO)C(O)C(O)C2NC(C)=O)c1 (stereo not given) | inactive
CCN(CC)c1ccc2c(C)c(Cl)c(=O)oc2c1 | inactive
Cc1ccc(S(=O)(=O)CCC(=O)OCC(=O)Nc2cccc(S(=O)(=O)N3CCCCC3)c2)cc1 | inactive
CNC(=O)c1ccc(NC(=O)c2cccc(C(F)(F)F)c2)cc1 | inactive
Cc1c2c(n3c(nc4ccccc43)c1C#N)N(CCN1CCOCC1)CC2 | inactive
CSC1=NSC2=NC(=O)/C(=C/c3coc4ccc(O)cc4c3=O)C(=N)N12 | inactive
O=[N+]([O-])c1cccc(Nc2c3ccccc3nc3ccccc23)c1 | inactive
S=c1[nH]c2ccc(Cc3ccc4[nH]c(=S)[nH]c4c3)cc2[nH]1 | inactive
Cc1cccn2c(=O)c3cc(C(=O)NCCN4CCOCC4)c(=N)n(CCc4ccccc4)c3nc12 | inactive
C/C(=N\NC(=O)CC#N)c1cc2ccc(O)cc2oc1=O | inactive
CCN(CC)c1ccc2cc(C#N)c(=O)oc2c1 | inactive

SMILES | outcome
COc1ccc(CCNC(=O)CSc2cn(Cc3cccc(C)c3)c3ccccc23)cc1OC | inactive
O=C1c2ccccc2S(=O)(=O)c2cc(N3CCC(C(=O)N4CCCCC4)CC3)ccc21 | inactive
COCc1cc(C)nc(SCC(=O)Oc2ccc(Cl)cc2)c1C#N | inactive
CCOc1ccc2nc(NCCCNS(=O)(=O)c3ccc(C)cc3)c(C#N)cc2c1 | inactive
CC1(C)CC(=O)C2=C(C1)OC(N)=C(C#N)[C@@H]2c1ccccc1[N+](=O)[O-] | inactive
CCOc1ccc(NC(=O)CN(C)C(=O)CCCNC(=O)c2ccc(Cl)cc2)cc1OCC | inactive
CC(=O)Oc1ccc(C(=O)Nc2cc(C)on2)cc1 | inactive
CCOC(=O)c1cc(-c2ccccc2)sc1NC(=O)CSc1nnc(N)s1 | inactive
Cc1cccn2c(=O)c(/C=C(\C#N)C(=O)NC3CCS(=O)(=O)C3)c(N3CCC(C(N)=O)CC3)nc12 (stereo not given) | inactive
NC(=O)c1c(NC(=O)Cc2ccccc2)sc2c1CCN(Cc1ccccc1)C2 | inactive
Cc1noc(C)c1S(=O)(=O)N(CC(=O)N1CCCCCC1)c1ccc(C(C)C)cc1 | inactive
CCn1c(=NC(=O)CSC(C)=O)sc2cc(OC)ccc21 | inactive
O=C(C1=NN(c2ccccc2)C2C(=O)N(c3ccccc3)C(=O)C12)c1ccccc1 (stereo not given) | inactive
Cc1ccc(S(=O)(=O)Nc2ccc(Nc3ccccc3)cc2)cc1 | inactive
COc1ccccc1OCc1ccc(C(=O)N(C)c2ccccc2)o1 | inactive
Fc1ccc(-c2nc3ccccn3c2NCc2ccc3c(c2)OCO3)cc1 | inactive
CCCOc1c(Br)cc(C2C3=C(CCCC3=O)N(C)C3=C2C(=O)CCC3)cc1OC | inactive
